# According to PubChem BioAssay:
# The source made the active and inactive calls. Unless noted, the rule behind the calls is not given here.
# Tests used:
# [1] = HepG2 liver cancer cell viability effects, profiling panel, resazurin fluorescence, 24 h, PK04 Diversity Set (AID 1172); conditions: higher = more signal
# [2] = basal S. cerevisiae growth modulation, no modifier, primary screen, OD600, strain BY4716, 24 h, basal condition (AID 1173); conditions: OD600, 24 h, higher = more signal, called active from +8 up or from −8 down
# [3] = MM1S myeloma cell viability, profiling panel, resazurin fluorescence, basal, 24 h, PK04 Diversity Set (AID 1174); conditions: higher = more signal, called active from +8 up or from −8 down;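 note: MM1S multiple myeloma cell line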
# [4] = target: Dihydroorotate dehydrogenase (quinone), mitochondrial (Plasmodium falciparum (isolate 3D7)) (UniProt Q08210); assay: PfDHODH enzyme inhibitors, primary screen, biochemical, C-terminal His tag, absorbance 600 nm (AID 1175); conditions: DCIP absorbance 600 nm, higher = more signal, called active from +8 up or from −8 down;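 note: recombinant parasite enzyme with a five histidine tag at its C terminus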
# Dihydroorotate dehydrogenase (quinone), mitochondrial (Plasmodium falciparum (isolate 3D7)), sequence (Q08210 whole entry, looked up): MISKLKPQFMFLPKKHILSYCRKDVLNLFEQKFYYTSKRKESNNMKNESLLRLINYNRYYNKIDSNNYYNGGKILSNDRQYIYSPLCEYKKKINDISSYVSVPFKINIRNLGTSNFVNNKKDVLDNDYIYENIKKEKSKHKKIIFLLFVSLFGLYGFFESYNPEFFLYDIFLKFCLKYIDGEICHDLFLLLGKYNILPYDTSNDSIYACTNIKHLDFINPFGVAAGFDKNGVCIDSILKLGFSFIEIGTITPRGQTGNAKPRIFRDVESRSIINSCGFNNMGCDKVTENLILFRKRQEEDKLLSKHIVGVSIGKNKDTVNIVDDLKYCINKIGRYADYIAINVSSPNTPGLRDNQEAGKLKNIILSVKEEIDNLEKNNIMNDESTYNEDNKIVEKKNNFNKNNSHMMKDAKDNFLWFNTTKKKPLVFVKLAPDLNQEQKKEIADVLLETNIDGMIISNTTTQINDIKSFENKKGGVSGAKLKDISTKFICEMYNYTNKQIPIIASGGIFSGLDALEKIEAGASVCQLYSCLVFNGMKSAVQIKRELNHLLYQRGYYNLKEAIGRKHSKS
# [5] = P. aeruginosa biofilm formation inhibitors, primary screen, strain PAO1, LB-PBS medium, absorbance 600 nm (AID 1176); conditions: P. aeruginosa PAO1 growth/biofilm, A600, 12 h; higher = more signal
# [6] = S. cerevisiae RM11-1a growth modifiers, primary screen, strain RM11-1a, OD600, basal, 24 h (AID 1177); conditions: OD600, 24 h, higher = more signal, called active from +8 up or from −8 down;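 note: cultures grown under basal conditions with no added stressor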
# [7] = E. coli acrAB mutant growth effects, primary screen, E. coli filamentation inducers, strain DRC39, OD650, 24 h (AID 1178); conditions: higher = more signal, called active from +8 up or from −8 down;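 note: growth measured as culture turbidity by optical density at 650 nm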
# [8] = E. coli acrAB mutant growth effects, primary screen, E. coli filamentation inducers, strain DRC39, OD650, 48 h (AID 1179);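 note: screen aims at cell division blockers that make cells filament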; conditions: E. coli DRC39 delta-acrAB growth, higher = more signal, called active from +8 up or from −8 down
# [9] = RPMI8226 myeloma cell viability, profiling panel, resazurin fluorescence, basal, 24 h, PK04 Diversity Set (AID 1180); conditions: higher = more signal;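 note: RPMI8826 multiple myeloma cell line at 5000 cells per well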
# [10] = target: E3 ubiquitin-protein ligase XIAP (Homo sapiens) (UniProt P98170); assay: XIAP binders, primary screen, biophysical, small-molecule microarray, fluorescence 635 nm (AID 1181); conditions: small-molecule microarray binding, higher = more signal;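 note: score merges 667 nm emission and signal to noise over triplicate slides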
# E3 ubiquitin-protein ligase XIAP (Homo sapiens), sequence (P98170 whole entry, looked up): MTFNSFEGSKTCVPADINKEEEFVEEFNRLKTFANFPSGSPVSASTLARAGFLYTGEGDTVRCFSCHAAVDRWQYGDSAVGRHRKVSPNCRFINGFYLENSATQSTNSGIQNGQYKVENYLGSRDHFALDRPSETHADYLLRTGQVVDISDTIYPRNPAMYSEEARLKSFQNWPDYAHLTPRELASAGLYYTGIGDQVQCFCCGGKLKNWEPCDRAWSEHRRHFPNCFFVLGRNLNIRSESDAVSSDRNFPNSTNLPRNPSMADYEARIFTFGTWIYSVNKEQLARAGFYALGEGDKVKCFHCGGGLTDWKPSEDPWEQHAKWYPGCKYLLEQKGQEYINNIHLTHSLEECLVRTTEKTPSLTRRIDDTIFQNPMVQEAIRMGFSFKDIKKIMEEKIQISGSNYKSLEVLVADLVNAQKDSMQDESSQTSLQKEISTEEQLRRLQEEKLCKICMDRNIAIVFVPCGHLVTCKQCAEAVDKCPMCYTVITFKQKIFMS
# [11] = tested on: XIP peptide (Xip251-270) binding; assay: small-molecule binders of XIP peptide, primary screen, biochemical, small-molecule microarray, fluorescence 635/667 nm, 0.1 µg/mL protein (AID 1182); conditions: fluorescent protein binding, 635 nm, higher = more signal, called active from +8 up or from −8 down
# XIP peptide (Xip251-270) = assay: small-molecule binders of XIP peptide, primary screen, biochemical, small-molecule microarray, fluorescence 635/667 nm, 0.5 µg/mL protein (AID 1183); conditions: small-molecule microarray binding, fluorescence 635 nm; higher = more signal
# [12] = Plasmodium falciparum growth inhibition, primary screen, strain 3D7, DAPI fluorescence, 100 nL (AID 1184);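 note: parasites grown inside human red blood cells in medium with human serum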; conditions: P. falciparum 3D7 growth, 3 d, higher = more signal
# [13] = target: Homeobox protein Hox-A13 (Mus musculus) (UniProt Q62424); assay: inhibitors of HoxA13-DNA binding, primary screen, biochemical, fluorescence polarization, labeled oligonucleotide (AID 1185); conditions: 15 min, higher = more signal, called active from +8 up or from −8 down
# Homeobox protein Hox-A13 (Mus musculus), sequence (Q62424 whole entry, looked up): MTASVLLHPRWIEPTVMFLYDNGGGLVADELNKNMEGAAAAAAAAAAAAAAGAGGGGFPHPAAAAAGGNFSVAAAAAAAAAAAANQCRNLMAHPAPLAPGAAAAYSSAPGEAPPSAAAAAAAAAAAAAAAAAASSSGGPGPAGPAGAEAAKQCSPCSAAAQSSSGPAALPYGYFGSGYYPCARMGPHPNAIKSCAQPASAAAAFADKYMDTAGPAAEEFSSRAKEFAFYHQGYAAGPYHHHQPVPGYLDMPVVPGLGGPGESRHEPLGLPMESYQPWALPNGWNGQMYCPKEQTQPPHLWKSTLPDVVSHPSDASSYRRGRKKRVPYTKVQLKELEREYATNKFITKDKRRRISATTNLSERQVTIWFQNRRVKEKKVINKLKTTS
# [14] = inhibitors of hydroxyurea-induced Chk1 phosphorylation, primary screen, imaging, HeLa, phospho-Chk1 antibody, percent positive cells (AID 1186); conditions: hydroxyurea-induced phospho-Chk1 immunofluorescence imaging, higher = more signal
# [15] = inhibitors of hydroxyurea-induced Chk1 phosphorylation, primary screen, imaging, HeLa, phospho-Chk1 nuclear intensity (AID 1187); conditions: hydroxyurea-induced phospho-Chk1 immunofluorescence imaging, higher = more signal
SMILES,z-score [1],z-score [2],z-score [3],composite z-score [4],z-score [5],z-score [6],z-score [7],z-score [8],z-score [9],composite z-score [10],composite z-score [11],composite z-score (XIP peptide (Xip251-270)),z-score [12],z-score [13],z-score [14],z-score [15]
CCCCCC1=C2CNC(CCC)(C(=O)OC)C=C2C(C)C1=O (configuration not stated),-1.08,0.381 (inactive),-1.34 (inactive),-1.62 (inactive),0.796 (inactive),0.891 (inactive),0.0107 (inactive),0.56 (inactive),-0.888,0.347,0.455 (inactive),-0.0874,-0.175,-6.92 (inactive),0.138 (inactive),0.466 (inactive)
O=C1OCCC/C=C\[C@H]2OC34C=CCN(Cn5nnc6ccccc65)C(=O)[C@H]3N(CCO)C(=O)[C@@H]4C12 (some centres not stated),-0.345,-0.0322 (inactive),0.158 (inactive),1.16 (inactive),0.469 (inactive),0.821 (inactive),0.254 (inactive),-0.146 (inactive),0.0966,0.213,-0.0143 (inactive),0.96,-1.18,-4.72 (inactive),0.0428 (inactive),0.371 (inactive)
CN1C(=O)C2C=CC(C(O)c3ccccc3)N(Nc3ccccc3)C2C1=O (configuration not stated),-1.05,-0.506 (inactive),-1.83 (inactive),0.0323 (inactive),1.67 (inactive),0.166 (inactive),-1.17 (inactive),-1.29 (inactive),-1.52,0.0651,0.599 (inactive),0.357,-0.206,-2.83 (inactive),0.861 (inactive),0.163 (inactive)
CN(C)C(=O)[C@]1(Cc2ccccc2CN=[N+]=[N-])N=C(c2ccc(OCCCO)cc2)O[C@@H]1c1ccccc1CN=[N+]=[N-],-0.053,-0.868 (inactive),-1.19 (inactive),0.587 (inactive),1.06 (inactive),-0.111 (inactive),0.187 (inactive),-0.719 (inactive),-1.1,0.0015,1.01 (inactive),0.637,-2.68,-0.212 (inactive),-0.123 (inactive),-0.249 (inactive)
O=C(NCc1ccc(F)cc1)[C@H]1C[C@H]2C(=O)N[C@@H](Cc3ccccc3)C(=O)N2[C@H]1c1ccc(O)cc1,-0.354,1.41 (inactive),0.396 (inactive),-0.0513 (inactive),-0.0185 (inactive),1.23 (inactive),0.222 (inactive),-0.324 (inactive),0.512,-0.224,0.114 (inactive),0.832,-0.237,-1.6 (inactive),-0.762 (inactive),-0.352 (inactive)
CCOC(=O)[C@H]1C/C=C/C[C@H](C(=O)OCC)C(=O)O[C@H]2[C@@H](OC)O[C@H](CO)[C@@H](OC(=O)Nc3cccc(F)c3)[C@@H]2OC1=O,-5.49,-0.218 (inactive),-9.05 (active),-0.0103 (inactive),1.74 (inactive),1.84 (inactive),0.675 (inactive),1.23 (inactive),-7.34,0.125,1.17 (inactive),0.526,-1.73,-2.16 (inactive),-0.197 (inactive),-0.145 (inactive)
C=CCN1C(=O)[C@]2(O[C@H](CCO)[C@@H]([Si](C)(C)c3ccc(OC)cc3)[C@@H]2C)c2cc(N3C(=O)c4cccc5cccc3c45)ccc21,-5.43,1.7 (inactive),-8.43 (active),1.72 (inactive),0.662 (inactive),6.52 (inactive),2.21 (inactive),1.44 (inactive),-6.23,0.0374,0.966 (inactive),0.749,-2.74,-3.37 (inactive),-2.42 (inactive),-1.91 (inactive)
